Test [1] in a line: Wnt pathway potentiators raising nuclear beta-catenin – imaging, WNT3A-conditioned medium, mouse C2C12, NPC library, primary screen (AID 1117326; in the data active means nuclear beta-catenin stimulation mostly above about 4.2%, no sharp cut-off; inactive means mostly below about 10%). The conditions noted are these: stronger effect = higher value.
The nature of test [2]: stimulators of insulin release from INS-1E, primary screen, cell-based, 5 mM glucose, NPC library (AID 1117329;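 active means compound raises insulin release from rat beta cells at 5 mM glucose, no numeric limit stated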). The note with it: rat INS-1E insulin secretion, at 10 µM, stronger effect = higher value.
A short description of test [3]: growth inhibition of GSK3B-pretreated HCT116 cells – cell-based, CellTiter-Glo, 0.2 to 20 µM (AID 1117336). The note with it: HCT116 viability after GSK3B inhibitor, at 20 µM, stronger effect = higher value. On the technique in general: ATP-based viability assays read luminescence as a measure of living cells.
A short description of test [4]: inhibition of endothelial tube formation, primary screen, imaging, VEGF stimulated, CD31 staining, tube area, NPC library (AID 1117340;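 active means compound that reduces growth-factor-driven endothelial tube area in a mixed cell culture, no cutoff stated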). The conditions noted are these: VEGF-stimulated ADSC/ECFC co-culture, at 10 µM, stronger effect = higher value.
A short description of test [5]: GLP1 release stimulators, primary, NCI-H716, NPC library (AID 1117341;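 active means compound raises GLP1 secretion from the human gut endocrine cells, with no numeric limit stated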). The note with it: NCI-H716 cells, at 10 µM, stronger effect = higher value.
Test [6] is described as follows: HCT116 colon cancer cell growth inhibition, primary screen, CellTiter-Glo luminescence, NPC library (AID 1117342;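 active means compounds that lower survival of HCT116 colon cancer cells in the luminescence readout, no numeric limit stated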). The note with it: at 20 µM (top of the series).
The nature of test [7]: reduced SW480 viability measured with CellTiter-Glo, NPC library, primary (AID 1117343;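 active means compounds that lower viability of the colon cancer cells in the luminescence readout, with no numeric limit stated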). The conditions noted are these: CellTiter-Glo luminescence; at 20 µM (top of the series) unless noted.
Test [8] in a line: NPC library primary testing for decreased DLD-1 cell viability via CellTiter-Glo (AID 1117346;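 active means compounds that lower survival of DLD-1 colon cancer cells in the luminescence readout, no cutoff given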). The conditions noted are these: DLD-1 viability, CellTiter-Glo luminescence; at 20 µM (top of the series).
The nature of test [9]: viability loss in pontine glioma line – cell-based, SU-DIPG-XVII, MIPE5.0, CellTiter-Glo, qHTS, dose response (AID 1347060; cut-off not given, nearly all actives have AC50 up to about 26 µM). The note with it: CellTiter-Glo ATP luminescence.
A short description of test [10]: viability loss in pontine glioma line – cell-based, SU-DIPG-XIII, MIPE4.0, CellTiter-Glo, qHTS, dose response (AID 1347061; cut-off not given, nearly all actives have AC50 up to about 37 µM;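 further: cells exposed to compound for 48 hours before readout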). The note with it: CellTiter-Glo ATP luminescence.
Test [11] in a line: growth inhibition of DIPG cells – cell-based, MIPE4.0 library, CellTiter-Glo luminescence, qHTS (AID 1347066; cut-off not given, nearly all actives have AC50 up to about 30 µM;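 further: cells exposed to compound for 48 hours before readout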). The conditions noted are these: SU-DIPG-VI viability, CellTiter-Glo ATP luminescence.
A short description of test [12]: growth inhibition of DIPG cells – cell-based, MIPE5.0 library, qHTS (AID 1347068; cut-off not given, nearly all actives have IC50 up to about 30 µM). The conditions noted are these: SU-DIPG-XXV viability. Background: In qHTS, concentration-response curves come from the screen itself.
Test [13] deals with NAD(+) hydrolase SARM1 (Homo sapiens) (UniProt Q6SZW1). The test is described as follows: blocking NAD cleavage by SARM1 SAM-TIR – cell lysate, NAD-Glo luminescence (AID 1508614;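 active means compound whose remaining NAD level is above about 45 nM, limit read from the data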). The conditions noted are these: SAM-TIR HEK293T lysate NADase, at 1 µM, stronger effect = higher value.
Test [14] deals with Aerobactin synthetase IucA (Klebsiella pneumoniae). The test is described as follows: inhibition of K. pneumoniae IucA enzyme – biochemical, Tocris library, absorbance (AID 1345561; call rule not given here;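 further: 100% = enzyme without compound and 0% = no enzyme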). The note with it: purified IucA enzyme assay, absorbance (OD) read-out; stronger effect = lower value;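 tested at 8 µM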.
Test [15] in a line: viability loss with induced miR-34 in A549 – imaging, A549 dox-inducible miR-34, nuclei and caspase counts, primary screen (AID 1347080;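 active means compounds whose cell count with miR-34 switched on is under 0.7 times the count with it off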). The note with it: A549 miR-34 inducible, Hoechst nuclei count, 48 h.
A short description of test [16]: galactose survival enhancers in mitochondrial complex I cybrids – cell-based, galactose medium, ATP luminescence, primary screen (AID 1645843;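 active means z-score of at least 1.8 in each of two replicates, scored against plate mean and spread of sample wells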;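 further: positive z means more ATP and so rescue of galactose-driven cybrid death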). The conditions noted are these: complex I mutant cybrid cells, 72 h, stronger effect = higher value.
A short description of test [17]: P. berghei load reduction in hepatocytes – cell-based, HepG2, luciferase luminescence, HepG2 viability, primary screen (AID 624349; in the data active means parasite load remaining mostly below about 12%, no sharp cut-off; inactive means mostly above about 10%;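 further: 100% = mean of DMSO negative control wells on the same plate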). The note with it: P. berghei liver stage in HepG2, luciferase luminescence, concentration not given here; parasite load remaining: stronger effect = lower value; viability: measured here: HepG2 viability without parasites.
Test [18] is described as follows: MELAS cybrid and Rieske KO viability enhancers – cell-based, MELAS cybrids, Rieske KO mouse fibroblasts, CellTiter-Glo, primary screen (AID 1508586;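 active means mean z-score across replicates of 1.96 or higher in either the MELAS or the Rieske mutant cell line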;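 further: z relative to plate mean and SD of compound and empty wells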). The conditions noted are these: low glucose.
The mark [19] stands for this setting: stronger effect = lower value, cell number ratio, induced over uninduced.
The mark [20] stands for this setting: measured here: relative caspase fold change +Dox/-Dox.
Setting [21] is: measured here: total cells with miR-34 induction, stronger effect = lower value.
Setting [22] is: measured here: total cells without miR-34 induction.

Five compounds from PubChem BioAssay can be followed below.

Molecules are shown by their SMILES. “And” between values parts separate entries of the source, which are not always exact repeats. Identical values can stand only once. Records with an inconclusive call do not appear. The source made the active and inactive calls.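 How the source made its calls, unless noted: active means compounds lowering colon cancer cell viability after pretreatment blocking the GSK3B kinase; inactive means the rest.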

Sequence of NAD(+) hydrolase SARM1 (Homo sapiens) (Q6SZW1 whole entry, looked up): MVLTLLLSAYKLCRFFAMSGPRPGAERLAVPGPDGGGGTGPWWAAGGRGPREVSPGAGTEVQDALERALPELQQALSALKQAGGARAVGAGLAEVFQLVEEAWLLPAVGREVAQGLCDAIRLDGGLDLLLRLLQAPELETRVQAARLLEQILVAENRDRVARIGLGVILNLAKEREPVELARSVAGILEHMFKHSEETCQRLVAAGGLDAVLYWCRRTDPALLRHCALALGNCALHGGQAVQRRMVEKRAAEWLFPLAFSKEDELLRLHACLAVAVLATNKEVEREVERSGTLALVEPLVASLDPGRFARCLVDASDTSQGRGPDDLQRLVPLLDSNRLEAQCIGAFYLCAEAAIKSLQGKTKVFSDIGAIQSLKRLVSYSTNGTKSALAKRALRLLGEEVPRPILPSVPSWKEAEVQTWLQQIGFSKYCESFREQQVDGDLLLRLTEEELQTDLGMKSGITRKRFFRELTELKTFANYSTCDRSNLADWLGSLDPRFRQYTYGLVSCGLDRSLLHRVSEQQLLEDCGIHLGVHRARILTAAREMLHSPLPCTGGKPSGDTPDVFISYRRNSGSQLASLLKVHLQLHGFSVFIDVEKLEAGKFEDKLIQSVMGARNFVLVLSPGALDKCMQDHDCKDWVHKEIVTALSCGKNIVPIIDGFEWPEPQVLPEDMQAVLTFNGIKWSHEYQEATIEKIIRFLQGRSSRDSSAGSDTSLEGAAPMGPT

For `O=C(O)C(=O)Nc1cccc(-c2nn[nH]n2)c1`, the nuclear beta-catenin stimulation in test [1] (at 10 µM) was 1.3% (inactive); in test [1] (stimulation, at 2 µM), 1.9%. The insulin secretion stimulation in test [2] was 4% (inactive). Further, the viability decrease in test [3] was 19.5% (inactive). Further, the tube area decrease in test [4] is 0.4% (inactive). The GLP1 secretion stimulation in test [5] was -3.2% (inactive). The inhibition of viability in test [6] was -2.9% (inactive). Also, the viability decrease (inhibition) in [7] was 32.2% (inactive); in test [8], 9.1% (inactive). Also, the outcome in test [9], in test [10], in test [11] and in test [12] was inactive.

Regarding `Cc1oc(=O)oc1CN1CCN(c2cc3c(cc2F)c(=O)c(C(=O)O)c2n3C(C)S2)CC1` (centres undefined), the nuclear beta-catenin stimulation in test [1] (at 10 µM) was 0.8% (inactive); in [1] (stimulation, at 2 µM), 1.4%. The insulin secretion stimulation in test [2] was 1.6% (inactive). Also, the viability decrease in [3] is 35.8% (inactive). Besides, in [4], the tube area decrease is 4.4% (inactive). Moreover, the GLP1 secretion stimulation in test [5] is 2.3% (inactive). For the same compound, the inhibition of viability in test [6] is 38.1% (inactive). The viability decrease (inhibition) in [7] was 26.1% (inactive); in test [8] it was 1.4% (inactive). In addition, the compound was called inactive in test [9], in test [10], in test [11] and in [12]. Further, the remaining NAD in test [13] is 10 nM (inactive).

As a reminder, the remaining activity is the signal under treatment as a percentage of the control signal. As for `O=c1[nH]c2cc(C(F)(F)F)c(N3CCOCC3)cc2n(CP(=O)(O)O)c1=O`, the nuclear beta-catenin stimulation is 1.2% (inactive) in test [1] (at 10 µM) and -0.5% in test [1] (stimulation, at 2 µM). Also, the insulin secretion stimulation in [2] was 0.85% (inactive). The viability decrease in test [3] was 17.9% (inactive). In test [4], the tube area decrease is -10.1% (inactive). Also, the GLP1 secretion stimulation in [5] is 1% (inactive). In addition, in test [6], the inhibition of viability was 6.1% (inactive). The results for the viability decrease (inhibition) in [7] and in test [8] were -13.4% (inactive) and 1.2% (inactive), respectively. For the same compound, in [14], the remaining activity was 126% (inactive). For the same compound, the results for the fold change in test [15] (setting [19]) and in test [15] (setting [20]) were 0.942 (inactive) and 1.52, respectively. Moreover, the cell count in test [15] (setting [21]) was found to be 9280; in [15] (setting [22]) it was 9850. The z-score in test [16] is 0.07 (inactive).

In general, viability refers to a read-out of living cells in per cent, often relative to untreated cells. As to `CCN[C@H]1C[C@H](C)S(=O)(=O)c2sc(S(N)(=O)=O)cc21`, in [17], the parasite load remaining is 70.8% (inactive) and 54% (inactive). For the same compound, the viability in test [17] is 73% and 119%. Further, the nuclear beta-catenin stimulation is 0.6% (inactive) in test [1] (at 10 µM) and 1.7% in [1] (stimulation, at 2 µM). The insulin secretion stimulation in test [2] was 2.65% (inactive). Besides, the viability decrease in test [3] is 10.3% (inactive). Also, the tube area decrease in [4] is -2.8% (inactive). For the same compound, the GLP1 secretion stimulation in test [5] was 2.1% (inactive). The inhibition of viability in test [6] is 4.1% (inactive). Besides, the viability decrease (inhibition) is -12.1% (inactive) in test [7] and 3.2% (inactive) in [8]. Also, the compound was classed as inactive in test [9], in test [10], in [11] and in [12]. The fold change in test [15] (setting [19]) is 0.888 (inactive) and 0.89 (inactive); in [15] (setting [20]), 0.692 and 0.631. In addition, the cell count was 8830 and 9540 in [15] (setting [21]); 9940 and 10700 in test [15] (setting [22]). The z-score in test [18] (MELAS cybrid survival, CellTiter-Glo 48 h, stronger effect = higher value) was -0.0417 (inactive) and -1.04 (inactive); in [18] (Rieske KO mouse fibroblast survival, CellTiter-Glo 72 h), -0.635 and -0.666; in test [16], 0.255 (inactive).

As to `COc1cc2c(cc1OC)[C@@H]1CC(=O)[C@@H](CC(C)C)CN1CC2`, the nuclear beta-catenin stimulation in [1] (at 10 µM) is 0.6% (inactive); in test [1] (stimulation, at 2 µM) it was 0.1%. The insulin secretion stimulation in [2] is -1.9% (inactive). In [3], the viability decrease was -9.4% (inactive). The tube area decrease in test [4] is -10% (inactive). Besides, the GLP1 secretion stimulation in test [5] is -2.7% (inactive). Moreover, the inhibition of viability in test [6] was 21.4% (inactive). The viability decrease (inhibition) in test [7] was 2.6% (inactive); in test [8] it was 5.2% (inactive). Besides, in test [14], the remaining activity is 81.5% (inactive). In addition, the fold change in test [15] (setting [19]) is 0.993 (inactive); in test [15] (setting [20]) it was 1.02. For the same compound, the cell count in [15] (setting [21]) worked out at 8740; in [15] (setting [22]), 8800. Also, in [16], the z-score was 0.105 (inactive).
